Values joined by “and” are separate entries in the source; they are usually repeats but may differ in a detail not shown here. Identical values can stand only once. Compounds without any hit were thinned out: in the full panel of roughly 79,000, 15% have a hit. Active and inactive are the calls of the source. No stated cut-off is given here; in the data, active means growth inhibition above about 70%; inactive means the rest.
Key:
[1] = NCI Yeast Anticancer Drug Screen. Data for the rad50 strain (AID 155);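 further: 0% = growth of vehicle-only cultures of the same strain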; conditions: S. cerevisiae rad50 strain growth inhibition, active compounds read high; at 50.0 µM unless noted
Method in brief: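 Yeast carrying a defined DNA repair defect were exposed to test compounds, and growth was compared with vehicle-treated controls to give percent inhibition.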

[2] = NCI Yeast Anticancer Drug Screen. Data for the mec2-1 strain (AID 157); conditions: S. cerevisiae mec2-1 strain, active compounds read high; at 50.0 µM unless noted
Method in brief: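 Strain: mec2-1 (DNA repair/cell cycle alteration). Compound exposure, then growth measured; inhibition expressed relative to vehicle.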

[3] = NCI Yeast Anticancer Drug Screen. Data for the sgs1 mgt1 strain (AID 161);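 further: 0% = growth of cultures given vehicle only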; conditions: S. cerevisiae sgs1 mgt1 strain, active compounds read high; at 50.0 µM unless noted
Method in brief: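 Mutant yeast exposed to compound; growth scored against vehicle-only wells.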

[4] = NCI Yeast Anticancer Drug Screen. Data for the cln2 rad14 strain (AID 165);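 further: 0% = growth equal to vehicle treated cultures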; conditions: S. cerevisiae cln2 rad14 strain, active compounds read high; at 50.0 µM unless noted
Method in brief: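 Compounds are applied to the cln2 rad14 yeast strain, and growth is then compared with that of vehicle-treated cultures to give inhibition.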

[5] = NCI Yeast Anticancer Drug Screen. Data for the bub3 strain (AID 167); conditions: S. cerevisiae bub3 mutant strain, active compounds read high; at 50.0 µM unless noted
Method in brief: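 Compounds were applied to a genetically altered yeast strain carrying a cell-cycle control defect. Growth inhibition was scored against vehicle-treated controls.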

[6] = NCI Yeast Anticancer Drug Screen. Data for the mlh1 rad18 strain (AID 175); conditions: S. cerevisiae mlh1 rad18 strain growth inhibition, active compounds read high; at 50.0 µM unless noted
Method in brief: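 Read-out is yeast growth inhibition, calculated against vehicle-only controls. The compound was applied to a strain engineered with DNA damage repair alterations.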

Measured: growth inhibition

CC1C(=O)C(c2cccs2)(C2CCCCC2)CC[N+]1(C)C (stereo not given)
inactive: [1] 0% | [2] 4.5% | [3] -6.05% | [4] -19.1% | [5] 1.25% | [6] 17.4%

O=C(COc1cc(Cl)c(Cl)cc1Cl)Nc1ccc(Cl)cc1
inactive: [1] 14.7% | [2] 19.9% | [3] 18% | [4] 17.2% | [5] 17.1% | [6] 11.2%

CCN1CCC(O)C1 (stereo not given)
inactive: [1] 18.6% | [2] -0.1% | [3] 19.2% | [4] 14.2% | [5] 26% | [6] 30.9%

OC1CSc2nc3ccccc3n2C1 (stereo not given)
inactive: [1] 17.6% | [2] 9.25% | [3] 12.3% | [4] 9.7% | [5] 20.8% | [6] 38.9%

CCCCCCCC/C=C\CCCCCCCC(=O)NC(C)(C)C(=O)O
inactive: [1] -16.2% | [2] -15.7% | [3] -9.5% | [4] 62.6% | [5] 32.2% | [6] -36.4%

NNC(=O)c1nc2ccccc2s1
inactive: [1] 18.1% | [2] 4.75% | [3] -8.3% | [4] 5.95% | [5] 8.95% | [6] 20.6%

CC(C)OC(=O)CC1NS(=O)(=O)c2ccccc21 (stereo not given)
inactive: [1] 3.9% | [2] 1% | [3] -9.7% | [4] 24.6% | [5] -16.6% | [6] 20.6%

CCCNC(=O)NS(=O)(=O)c1ccc(Cl)cc1
inactive: [1] -4.15% and -5.15% | [2] 0.2% and -0.4% | [3] 4.2% and 1.6% | [4] 15.6% and -26.4% | [5] 11.7% and 23.1% | [6] 38.3% and -7.15%

CNCc1cc(Br)cc(Br)c1O
inactive: [1] 6.9% | [2] -6.2% | [3] 15.4% | [4] -43.1% | [5] 1.45% | [6] -2.6%

CCCCC1(N=[N+]=[N-])C(=O)C2C=CC=C3c4ccccc4N(C1=O)C32 (stereo not given)
inactive: [1] -1.15% | [2] -11.2% | [3] -5.8% | [4] -43.2% | [5] 34.7% | [6] 2.85%

NC(=O)C1(N2CCCCC2)CCNCC1
inactive: [1] 7.85% | [2] -16.5% | [3] -8.2% | [4] 6.9% | [5] -5.45% | [6] 3.95%

Cc1no[n+]([O-])c1/C=N/NS(=O)(=O)c1ccccc1
inactive: [1] 2.25% | [2] -17.6% | [3] -12.9% | [4] -6.05% | [5] -2.7% | [6] -23.1%

COc1cccc(NC(=O)NCCCl)c1OC
inactive: [1] -1.2% | [2] 11.8% | [3] 11.6% | [4] 41% | [5] -3.8% | [6] 22.4%

CCOC(=O)CCC(Br)(Br)Br
inactive: [1] 10% | [2] 16% | [3] 1.7% | [4] 12.8% | [5] 4.6% | [6] 10.2%

COc1cc2c(c(OC)c1OC)-c1ccc(SC)c(=O)cc1[C@@H](NC(=O)CCl)CC2
inactive: [1] -2.1% | [2] 19.6% | [3] 0.5% | [4] 6.85% | [5] 16.6% | [6] 15.6%

O=C(/C=C/c1ccc(OCC(=O)N2CCN(c3ccccc3)CC2)cc1)c1ccccc1
inactive: [1] 13% | [2] 16% | [3] 35.6% | [4] -5.95% | [5] 16.7% | [6] 10.7%

Cn1nc(-c2ccccc2)c(C(=O)/C=C/c2ccccc2)c(N2CCCCC2)c1=O
inactive: [1] -27.9% | [2] -11.6% | [3] -11.5% | [4] 3% | [5] 27% | [6] -27.8%

CC1COC(C)(C)P(=O)(c2ccccc2)C1 (stereo not given)
inactive: [1] -6.9% | [2] -9% | [3] -11.3% | [4] 16.2% | [5] -7.15% | [6] -27.4%

CC(C)(CO)NCC(C)(C)[N+](=O)[O-]
inactive: [1] 8.5% | [2] 2.25% | [3] 14.6% | [4] -9.2% | [5] 6.95% | [6] 6.7%

CCCC1SCC(=O)N1c1nncs1 (stereo not given)
inactive: [1] 6.5% | [2] 3.5% | [3] -23.2% | [4] -29.1% | [5] -8% | [6] -30.6%

O=C(NCCCOC(=O)CCCCCCCCC(=O)OCCCNC(=O)NC(=O)c1c[nH]c(=O)[nH]c1=O)NC(=O)c1c[nH]c(=O)[nH]c1=O
inactive: [1] -11.5% | [2] -18.6% | [3] -7.85% | [4] 8.3% | [5] 6.05% | [6] -14.9%

N#C/C(=C\c1ccc2ccccc2c1)C(=O)c1ccccc1
inactive: [1] 13.7% | [2] -14.3% | [3] -15.3% | [4] 17.8% | [5] -17.7% | [6] -47.7%

CC(C)CCNc1ccccc1
inactive: [1] 1.55% | [2] -7.65% | [3] -9.85% | [4] -2.8% | [5] 3.55% | [6] 0.45%

COc1cccc2c(SC)c(C)[nH]c12
inactive: [1] 14.9% | [2] -0.4% | [3] 18.8% | [4] -0.05% | [5] -19.8% | [6] 14.8%

Cc1ccc(S(=O)(=O)NC(=O)NC(C)C(=O)O)cc1 (stereo not given)
inactive: [1] -1.15% | [2] -5.65% | [3] -13.2% | [4] 0.2% | [5] 2.5% | [6] -7.65%

C/C(=N\Nc1nc2ccccc2s1)c1ccc2c(c1)Sc1ccccc1O2
inactive: [1] 42.9% | [2] 7.7% | [3] 11.9% | [4] 21.8% | [5] -1.8% | [6] 15.9%

O=C(O)c1cccc(OCCO)c1
inactive: [1] -10% | [2] -11.2% | [3] -35.8% | [4] -26.4% | [5] -17.9% | [6] -29.9%

CC(=O)Nc1snc(C)c1[N+](=O)[O-]
inactive: [1] -4.55% | [2] -0.1% | [3] 6.75% | [4] -8.2% | [5] -2.9% | [6] 0.55%

Cc1ccc(/C=C(/c2ccccc2)C(CC(=O)O)C(=O)O)cc1 (stereo not given)
inactive: [1] -4.75% | [2] -11.3% | [3] -6.85% | [4] -44.7% | [5] -6.35% | [6] -14.5%

COc1cc(O)c(C(C)=O)c(O)c1
inactive: [1] 9.55% | [2] 16.2% | [3] 9.5% | [4] 16.8% | [5] 29.2% | [6] 18.5%

O=S(=O)([O-])[O-].O=c1[nH]cnc2[nH]ncc12.O=c1[nH]cnc2[nH]ncc12.[Zn+2]
inactive: [1] -26.2% | [2] 4.15% | [3] -15.9% | [4] 3.65% | [5] -20.8% | [6] -17.6%

COC(=O)CCc1ccco1
inactive: [1] 10.6% | [2] -10% | [3] 3.4% | [4] 2.5% | [5] 6.95% | [6] 12.7%

Cn1cnc([N+](=O)[O-])c1Sc1ncn[nH]1
inactive: [1] -3.45% and 6% | [2] 3.3% and -1.85% | [3] 8.45% and 2.6% | [4] 0.35% and 24.6% | [5] 4% and 21.8% | [6] -54.3% and 0.9%

CC(C)CCCC(C)C1CCC2C3CC(C(=O)O)C(C)(CCC(=O)O)C3CCC12C (stereo not given)
inactive: [1] 44% | [2] 36% | [3] 43.9% | [4] 30% | [5] 4% | [6] 41.7%

O=P(O)(O)OC1OC(CO)C(O)C(O)C1O (stereo not given)
inactive: [1] -16.5% | [2] -26.2% | [3] -3.9% | [4] -25.6% | [5] -24.8% | [6] -4.75%

CN(C)c1ccc(/C=N/Nc2nc3ccccc3c(=O)n2-c2ccccc2)cc1
inactive: [1] -3.05% | [2] -16.1% | [3] 6.55% | [4] 17.9% | [5] 26.1% | [6] -3.7%

CN(Cc1ccccc1)C(=O)Nc1ccc(Cl)c(Cl)c1
active: [1] 95.8% | [2] 99% | [3] 99% | [4] 97.1% | [5] 97.7% | [6] 98.5%

NC(=O)CSCC(N)=O
inactive: [1] 0.75% | [2] -13.9% | [3] 3.45% | [4] 6.05% | [5] -2.75% | [6] 22%

O=c1[nH]c(=O)n(C2OC(CO)C(O)C2O)c2ccccc12 (stereo not given)
inactive: [1] 8.3% | [2] -6.4% | [3] -8% | [4] -2% | [5] -5.45% | [6] 3.8%

COC(=O)c1ccc(N=NN(C)CN=[N+]=[N-])cc1
inactive: [1] 13.3% | [2] 19.7% | [3] 21.2% | [4] -21.3% | [5] 11.3% | [6] 3.15%
